The results in this text go back to PubChem BioAssay (NCI).

About 83,000 compounds went through this panel and 20% of them were active in at least one assay; those are over-represented in the sample as a whole.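 A percent growth of 40 corresponds to 60% growth inhibition; 0 means no net growth; -100 means all cells died. Active threshold: below 10.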 A number with no mark means an inactive call. Calls of active or inactive are those of the source.

Test systems include NCI-H23 lung; NCI-H226 lung; NCI-H322M lung; HOP-62 NSCLC; NCI-H460 lung; HOP-92 NSCLC; NCI-H522 lung; A549/ATCC NSCLC; 786-0 renal; COLO 205 colon.
Common to all, as to test: NCI-60 one-dose screen, 48 h (100 = growth as untreated, 0 = no growth, -100 = all killed)
What all share (conditions): 10 µM unless noted

On to `CCOC(=O)c1c(/C=C/C(=O)O)nc2ccccc2c1/C=C/c1ccccc1`, for which the growth was 50.3% in the experiment with NCI-H23 lung; 53.8% with NCI-H226 lung; 72.7% with NCI-H322M lung; 63.3% in the experiment with HOP-62 NSCLC; 28.5% with NCI-H460 lung; 60.1% in the experiment on HOP-92 NSCLC. Further, the growth in the experiment with NCI-H522 lung is 40.9%; in the experiment with A549/ATCC NSCLC, 70.7%; with 786-0 renal, 54.9%; in the experiment on COLO 205 colon it was 84%.

As for `COc1cc(/C=C/C(=O)c2ccc(Nc3nc(Nc4ccc(F)cc4)nc(Nc4ccc(Cl)cc4)n3)cc2)cc(OC)c1OC`, the growth in the experiment on NCI-H23 lung is 26.3%; with NCI-H226 lung it was 61.1%; with NCI-H322M lung, 99.6%; in the experiment with HOP-62 NSCLC it was 82.1%; in the experiment on NCI-H460 lung it was 55.1%; in the experiment on HOP-92 NSCLC it was 38%. Besides, the growth with NCI-H522 lung was 62.2%; with A549/ATCC NSCLC, 53.1%; with 786-0 renal, 66.4%; with COLO 205 colon it was 78.5%.

On to `Clc1cccc(Cl)c1/C=C/c1cc(/C=C/c2c(Cl)cccc2Cl)[nH]n1`, for which the growth with NCI-H23 lung is 43.6%; in the experiment with NCI-H226 lung it was 30.6%; with NCI-H322M lung, 38.2%; with HOP-62 NSCLC, 49.7%; with NCI-H460 lung, 11.4%; with HOP-92 NSCLC, 102%. The growth in the experiment with NCI-H522 lung was -9.35% (active); in the experiment with A549/ATCC NSCLC it was 38.7%; in the experiment on 786-0 renal it was 23.1%; with COLO 205 colon, 17.7%.

`O=[N+]([O-])c1ccc(N2c3ccncc3Sc3ccncc32)cc1`: the growth was 102% in the experiment with NCI-H23 lung; 105% in the experiment with NCI-H226 lung; 105% in the experiment on NCI-H322M lung; 104% in the experiment on HOP-62 NSCLC; 122% in the experiment with NCI-H460 lung; 80.2% in the experiment with HOP-92 NSCLC. Also, the growth in the experiment on NCI-H522 lung is 87.8%; with A549/ATCC NSCLC, 110%; with 786-0 renal, 107%; with COLO 205 colon, 111%.

For `Cc1cc(NCc2cc(Nc3ccnc4cc(Cl)ccc34)ccc2F)nc(N2CCN(C)CC2)n1`, the growth with NCI-H23 lung was 39.3%; in the experiment on NCI-H226 lung, 64.1%; in the experiment on NCI-H322M lung, 33.8%; in the experiment with HOP-62 NSCLC, 6.67% (active); in the experiment with NCI-H460 lung, -45.3% (active); in the experiment on HOP-92 NSCLC, 45.4%. Also, the growth was -30.8% (active) in the experiment on NCI-H522 lung, 23% in the experiment with A549/ATCC NSCLC, -69.7% (active) in the experiment with 786-0 renal and -73.4% (active) with COLO 205 colon.

Consider `O=C(CCCCCCN1CC(=O)N2[C@@H](c3ccccc3Cl)c3[nH]c4ccccc4c3C[C@H]2C1=O)NO`, for which the growth was 76.8% in the experiment with NCI-H23 lung; 95.4% with NCI-H226 lung; 81.8% in the experiment on NCI-H322M lung; 73.3% in the experiment on HOP-62 NSCLC; 67.8% with NCI-H460 lung; -6.12% (active) in the experiment on HOP-92 NSCLC. Moreover, the growth in the experiment with NCI-H522 lung was 28.8%; in the experiment with A549/ATCC NSCLC it was 97%; in the experiment with 786-0 renal it was 83.8%; in the experiment on COLO 205 colon, 59.6%.

For `CCOc1c(C#N)nnc2c(C#N)c(NC(=O)c3ccccc3)nn12`, the growth is 90.8% in the experiment on NCI-H23 lung; 92.6% in the experiment on NCI-H226 lung; 95% in the experiment with NCI-H322M lung; 96.6% in the experiment on HOP-62 NSCLC; 111% with NCI-H460 lung; 89.3% with HOP-92 NSCLC. Moreover, the growth with NCI-H522 lung was 95%; with A549/ATCC NSCLC it was 95%; in the experiment on 786-0 renal, 98.4%; with COLO 205 colon it was 107%.

Take `NC[C@H](O)c1ccc(O)c(O)c1`: the growth is 98.8% with NCI-H23 lung; 109% in the experiment with NCI-H226 lung; 110% in the experiment on NCI-H322M lung; 105% in the experiment with HOP-62 NSCLC; 103% in the experiment with NCI-H460 lung; 65.8% in the experiment on HOP-92 NSCLC. Further, the growth in the experiment on NCI-H522 lung is 102%; in the experiment on A549/ATCC NSCLC, 109%; in the experiment with 786-0 renal, 108%; in the experiment on COLO 205 colon it was 109%.

On to `Cc1cc(NCc2cc(Nc3ccnc4cc(Cl)ccc34)ccc2F)nc(N2CCSCC2)n1`, for which the growth with NCI-H23 lung is 26.9%; in the experiment with NCI-H226 lung, 84.6%; with NCI-H322M lung, 43.2%; in the experiment on HOP-62 NSCLC, -41.6% (active); with NCI-H460 lung, 6.39% (active); with HOP-92 NSCLC it was 37.7%. The growth with NCI-H522 lung is -23.6% (active); in the experiment with A549/ATCC NSCLC, 39%; in the experiment with 786-0 renal, 15.5%; with COLO 205 colon, -38.5% (active).

Regarding `Cc1ccc2nc(C)c(-c3nnc(SCc4ccc(C#N)cc4)o3)n2c1`, the growth in the experiment on NCI-H23 lung was 85.3%; in the experiment with NCI-H226 lung, 93.5%; with NCI-H322M lung, 90.7%; in the experiment with HOP-62 NSCLC, 97.6%; with NCI-H460 lung, 102%; in the experiment with HOP-92 NSCLC it was 104%. Also, the growth was 97% in the experiment with NCI-H522 lung, 104% with A549/ATCC NSCLC, 72.2% in the experiment on 786-0 renal and 116% in the experiment on COLO 205 colon.

Regarding `CCCCCCCC/C=C\CCCCCCCCOc1ccccc1CC(=O)NCC[N+](C)(C)C`, the growth was 65.5% in the experiment with NCI-H23 lung; 52.3% in the experiment on NCI-H226 lung; 96.6% with NCI-H322M lung; 37% in the experiment with HOP-62 NSCLC; 23.8% in the experiment on NCI-H460 lung; 61.3% in the experiment with HOP-92 NSCLC. Also, the growth is 51.1% with NCI-H522 lung, 71.4% in the experiment on A549/ATCC NSCLC, 50.5% in the experiment with 786-0 renal and -7.71% (active) in the experiment with COLO 205 colon.

On to `COc1cc(OC)cc(C2CC(=O)Nc3c2c(C)nn3-c2nc3ccccc3[nH]2)c1` (stereo not given), for which the growth in the experiment on NCI-H23 lung is 5.52% (active); in the experiment on NCI-H226 lung it was 36.5%; in the experiment with NCI-H322M lung, 59.9%; with HOP-62 NSCLC, -44.2% (active); in the experiment with NCI-H460 lung, 5.89% (active); in the experiment on HOP-92 NSCLC it was 0.274% (active). For the same compound, the growth in the experiment with NCI-H522 lung was 3.99% (active); with A549/ATCC NSCLC, 15.2%; with 786-0 renal, 25.4%; in the experiment with COLO 205 colon, 51.4%.

Consider `COc1ccc(-c2nc3ccc4[nH]ncc4c3c3c2CCCC3)cc1B(O)O`, for which the growth was 72.2% in the experiment with NCI-H23 lung; 61.2% with NCI-H226 lung; 63.4% in the experiment on NCI-H322M lung; 51.3% with HOP-62 NSCLC; 35.3% in the experiment on NCI-H460 lung; 49.8% in the experiment with HOP-92 NSCLC. Further, the growth is 48.1% with NCI-H522 lung, 53.7% with A549/ATCC NSCLC, 63.6% in the experiment on 786-0 renal and 45.8% with COLO 205 colon.
